For 40 compounds, Potency and activity change, negative = inhibition results are on record in PubChem BioAssay (Tox21).

Records with an inconclusive call do not appear. A call without a number means that no potency is given here. A number with no mark means an inactive call. Calls of active or inactive are those of the source. Calls come from the whole dose curve; as a rule, active = well fitted inhibition curve with a large enough effect in the repeat runs; inconclusive = weak or mixed curves; inactive = no such curve, though single readings can be large or run the other way. Positions of bridges follow the written chain, without caps; N, C: chain ends. Non-standard residues stand in square brackets, D forms with d. Residues, ends and D or L forms follow the SMILES beside them. hArg = N=C(N)NCCCC[C@H](N)C(=O)O; Mpa = O=C(O)CCS
Potency is the fitted concentration of half-maximal effect.

Sequence of Cytochrome P450 1A2 (Homo sapiens) (P05177 whole entry, looked up): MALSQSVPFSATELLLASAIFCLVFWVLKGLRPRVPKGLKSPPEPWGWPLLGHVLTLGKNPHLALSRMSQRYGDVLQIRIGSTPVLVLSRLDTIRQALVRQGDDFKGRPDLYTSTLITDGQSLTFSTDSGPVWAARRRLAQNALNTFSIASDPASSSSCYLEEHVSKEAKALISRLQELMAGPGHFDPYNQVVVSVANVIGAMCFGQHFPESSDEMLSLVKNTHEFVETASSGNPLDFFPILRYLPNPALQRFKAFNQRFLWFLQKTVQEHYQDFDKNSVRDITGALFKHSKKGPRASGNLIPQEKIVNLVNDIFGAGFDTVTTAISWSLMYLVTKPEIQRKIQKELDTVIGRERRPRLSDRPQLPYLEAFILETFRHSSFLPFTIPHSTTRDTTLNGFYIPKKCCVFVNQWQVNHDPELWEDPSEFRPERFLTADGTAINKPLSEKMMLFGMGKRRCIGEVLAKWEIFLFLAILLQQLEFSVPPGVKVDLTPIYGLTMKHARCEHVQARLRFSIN

This assay addresses Cytochrome P450 1A2 (Homo sapiens) (UniProt P05177). Briefly: Cytochrome P450 Family 1 Subfamily A Member 2 (CYP1A2) small molecule antagonists: luciferase reporter qHTS assay (AID 1671199). Note: nearly all actives have a fitted effect of over 50% in size. The settings on record: P450-Glo CYP1A2 enzyme, luciferin luminescence, 1 h; series mostly up to 115 µM. From the text: National Center for Advancing Translational Sciences [NCATS]
U.S. Environmental Protection Agency [EPA]
National Institutes of Environmental Health Sciences [NIEHS]
National Toxicology Program [NTP]
U.S. Food and Drug Administration [FDA]
Cytochrome P450 (CYP) enzymes are membrane-bound hemeproteins that play a key role in metabolism of drugs and xenobiotics. Evaluation of the effect of chemicals on CYP isozymes is useful to minimize the adverse drug reactions and toxicities in drug development process. Tox21 chemicals were tested for their effect on CYP enzyme activities by using P450-Glo (TM) screening systems (Promega Corporation, Madison, WI). These systems provide a luminescent method containing proluciferin substrates and are converted to luciferin products by CYP isozymes. The luciferin products formed are detected with a luciferin detection reagent, and the amount of light produced is proportional to CYP activity. P450-Glo (TM) CYP1A2 screening system (Catalog. No. V9770) was used to detect the compounds that interfere in CYP1A2 activity. The positive control compound used for CYP1A2 assay is furafylline (Sigma-Aldrich, St. Louis, MO).
Tox21 Assay Protocol Summary:
Two ul of enzyme-substrate mix was dispensed into medium binding white/solid 1536-well plates (Greiner Bio-One North America Inc., Monroe, NC) using a BioRaptr Flying Reagent Dispenser (FRD, Beckman Coulter, Brea, CA). Compounds dissolved in DMSO and positive control (furafyllline) were transferred to the assay plates at 23 nl using a Pintool station (Wako, San Diego, CA). The assay plates were incubated at room temperature for 10 min. Then 2 ul of NADPH regeneration solution was added to each well of the assay plates using an FRD and incubated at room temperature for 1 h. The reaction was stopped by adding 4 ul of detection reagent using an FRD and after 20 min incubation at room temperature the luminescence signal was measured using a ViewLux plate reader (Perkin Elmer, Shelton, CT). Data were expressed as relative luminescence units.
On to `CC(C)NCC(O)c1ccc2ccccc2c1` (stereo not given), for which the Potency was 15.5 µM (active). Still for that read-out and setting: as for `CC(Oc1cc(Cl)ccc1Cl)C(=O)O` (stereo not given), the entry is “inactive”; as for `O=C(O)CNC(=O)CNC(=O)CNC(=O)CSC(=O)c1ccccc1`, “inactive”. Same read-out and setting: as for `C/C=C(\C)C(C)=O`, the entry is “inactive”.

Take `CN(C)CCCCl`: the Potency result was “inactive”. The same measure, in the same setting: under `C[C@@H](O)C(=O)O` stands “inactive”; under `Cc1cccc(Cl)c1`, “inactive”. Still for that read-out and setting: under `CC(C)NC(=O)c1ccc(C=O)cc1` stands 34.7 µM (active). Same read-out and setting: as for `CCc1occc(=O)c1O`, the entry is “inactive”; as for `Cc1ccc(N)cc1S(=O)(=O)O`, 39.9 µM (active); as for `CC(=O)CC(=O)OC(C)(C)C`, “inactive”. On to `CCO[Si](CC)(OCC)OCC`, for which the Potency result was “inactive”.

Regarding `CCOc1ccccc1OCC1CNCCO1` (stereo not given), the Potency is 0.575 µM (active).

With `[O-][n+]1cccc(/C(Cl)=N/OC[C@@H](O)CN2CCCCC2)c1`, the Potency entry was “inactive”.

With `CCOc1cccc(N)c1`, the Potency is 35.4 µM (active). As for `COC(=O)CCCCC(=O)O`, the Potency entry was “inactive”. With `CC1(C)[C@H]2CC[C@](C)(C2)[C@H]1O`, the Potency result is “inactive”.

As to `CC/C(C)=N\O[Si](C)(O/N=C(\C)CC)O/N=C(\C)CC`, the Potency is 40.5 µM (active). Still for that read-out and setting: as for `N#Cc1ccccc1O`, the entry is “inactive”; as for `CCC[C@@H]1C[C@@H](C(=O)N[C@@H]([C@H]2O[C@H](SC)[C@H](O)[C@@H](O)[C@H]2O)[C@@H](C)O)N(C)C1`, “inactive”; as for `O/N=C/C=N/O`, “inactive”. The same measure, in the same setting: under `O=C(O)CSCC(=O)NC1CCSC1=O` (stereo not given) stands “inactive”. With `CCC(C)OC(C)CC` (stereo not given), the Potency result was “inactive”. Still for that read-out and setting: as for `CO[C@@]1(NC(=O)Cc2cccs2)C(=O)N2C(C(=O)O)=C(COC(N)=O)CS[C@@H]21`, the entry is “inactive”. Consider `CC(N)CCCC(C)(C)O` (stereo not given), for which the Potency entry is “inactive”. As for `OC1OCCOC1O` (stereo not given), the Potency was 35.6 µM (active).

`CC1CCc2c(N3CCC(O)CC3)c(F)cc3c(=O)c(C(=O)O)cn1c23` (stereo not given): the Potency entry is “inactive”. Turning to `NC(=O)[C@@H]1CSSCCC(=O)N[C@@H](CCCCN=C(N)N)C(=O)NCC(=O)N[C@@H](CC(=O)O)C(=O)N[C@@H](Cc2c[nH]c3ccccc23)C(=O)N2CCC[C@H]2C(=O)N1` ([Mpa][hArg]GDWPC-NH2; disulfide 1-7), the Potency entry is “inactive”. Take `c1ccc2c(CC3=NCCN3)cccc2c1`: the Potency result was “inactive”. With `CCCc1ccc(O)cc1`, the Potency was 44.8 µM (active).

Regarding `OCC1(CO)COCOC1`, the Potency result was “inactive”.

Consider `CSc1cnccn1`, for which the Potency entry is “inactive”. Still for that read-out and setting: as for `Cc1ncc([N+](=O)[O-])n1CC(C)O` (stereo not given), the entry is “inactive”. On to `CCCC(=O)OCCC(C)CCC=C(C)C` (stereo not given), for which the Potency is 39.9 µM (active). In the case of `C=CCN1C[C@H](C(=O)N(CCCN(C)C)C(=O)NCC)C[C@@H]2c3cccc4[nH]cc(c34)C[C@H]21`, the Potency result was “inactive”. As to `CCCCCCCCCCCCCCC(=O)NC(CO)CCCCCCCCCCCCCC` (stereo not given), the Potency was 63.8 µM (active). The same measure, in the same setting: under `CCCCCc1cccc(=O)o1` stands 35.6 µM (active). Regarding `C=CC(=O)CCCCC`, the Potency entry is “inactive”. Take `O=S(=O)(O)c1ccc2c(N=Nc3ccc(S(=O)(=O)O)c4ccccc34)c(O)c(S(=O)(=O)O)cc2c1`: the activity change, negative = inhibition was -17.3% [at 10.5 µM]. Turning to `OC[C@@H](O)C(O)[C@@H](O)CO` (stereo not given in full), the Potency entry was “inactive”.
